According to PMC11006913:
Numbering of substitutions follows the chain as printed.

How the values were obtained:
Assay in all cases: PBM; 200 nM protein, PBS
Conditions in all cases: dsDNA, one strand shown
NKX2-4 [1] = target: T1, NKX2-4 (Homo sapiens, UniProt Q9H2Z4 175-261, P217L)
T1 sequence: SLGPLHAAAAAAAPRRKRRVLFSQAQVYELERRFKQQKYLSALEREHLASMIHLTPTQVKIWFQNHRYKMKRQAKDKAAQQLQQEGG

NKX2-4 [2] = target: T2, NKX2-4 (Homo sapiens, UniProt Q9H2Z4 175-261, T231S)
T2 sequence: T1 sequence with L43P, T57S

NKX2-4 [3] = target: T3, NKX2-4 (Homo sapiens, UniProt Q9H2Z4 175-261)
T3 sequence: T1 sequence with L43P

NKX2-4 [4] = target: T4, NKX2-4 (Homo sapiens, UniProt Q9H2Z4 175-261, R246Q)
T4 sequence: T1 sequence with L43P, R72Q

Sequence | binding signal (NKX2-4 [1]) | binding signal (NKX2-4 [2]) | binding signal (NKX2-4 [3]) | binding signal (NKX2-4 [4])
ATGTCCGG | 9.39 upbm affinity estimate (log intensity, higher = more binding, comparable within an allelic series) | 9.43 upbm affinity estimate (log intensity, higher = more binding, comparable within an allelic series) | 9.4 upbm affinity estimate (log intensity, higher = more binding, comparable within an allelic series) | 9.49 upbm affinity estimate (log intensity, higher = more binding, comparable within an allelic series)
AGTGGTTC | 11.8 upbm affinity estimate (log intensity, higher = more binding, comparable within an allelic series) | 12 upbm affinity estimate (log intensity, higher = more binding, comparable within an allelic series) | 11.8 upbm affinity estimate (log intensity, higher = more binding, comparable within an allelic series) | 12.1 upbm affinity estimate (log intensity, higher = more binding, comparable within an allelic series)
AAAGTACT | 12.4 upbm affinity estimate (log intensity, higher = more binding, comparable within an allelic series) | 12.8 upbm affinity estimate (log intensity, higher = more binding, comparable within an allelic series) | 12.3 upbm affinity estimate (log intensity, higher = more binding, comparable within an allelic series) | 12.8 upbm affinity estimate (log intensity, higher = more binding, comparable within an allelic series)
CTCGAGTA | 12.3 upbm affinity estimate (log intensity, higher = more binding, comparable within an allelic series) | 12.6 upbm affinity estimate (log intensity, higher = more binding, comparable within an allelic series) | 12.1 upbm affinity estimate (log intensity, higher = more binding, comparable within an allelic series) | 12.6 upbm affinity estimate (log intensity, higher = more binding, comparable within an allelic series)
CGATCGCA | 9.9 upbm affinity estimate (log intensity, higher = more binding, comparable within an allelic series) | 9.92 upbm affinity estimate (log intensity, higher = more binding, comparable within an allelic series) | 9.93 upbm affinity estimate (log intensity, higher = more binding, comparable within an allelic series) | 9.97 upbm affinity estimate (log intensity, higher = more binding, comparable within an allelic series)
ACTCATAG | 11.7 upbm affinity estimate (log intensity, higher = more binding, comparable within an allelic series) | 11.8 upbm affinity estimate (log intensity, higher = more binding, comparable within an allelic series) | 11.6 upbm affinity estimate (log intensity, higher = more binding, comparable within an allelic series) | 11.9 upbm affinity estimate (log intensity, higher = more binding, comparable within an allelic series)
CCAGAGAC | 9.71 upbm affinity estimate (log intensity, higher = more binding, comparable within an allelic series) | 9.67 upbm affinity estimate (log intensity, higher = more binding, comparable within an allelic series) | 9.71 upbm affinity estimate (log intensity, higher = more binding, comparable within an allelic series) | 9.63 upbm affinity estimate (log intensity, higher = more binding, comparable within an allelic series)
AAGAGGGG | 11.9 upbm affinity estimate (log intensity, higher = more binding, comparable within an allelic series) | 12.2 upbm affinity estimate (log intensity, higher = more binding, comparable within an allelic series) | 11.8 upbm affinity estimate (log intensity, higher = more binding, comparable within an allelic series) | 12.1 upbm affinity estimate (log intensity, higher = more binding, comparable within an allelic series)
CAGCCCAG | 9.47 upbm affinity estimate (log intensity, higher = more binding, comparable within an allelic series) | 9.32 upbm affinity estimate (log intensity, higher = more binding, comparable within an allelic series) | 9.45 upbm affinity estimate (log intensity, higher = more binding, comparable within an allelic series) | 9.54 upbm affinity estimate (log intensity, higher = more binding, comparable within an allelic series)
CCGCGGTA | 9.81 upbm affinity estimate (log intensity, higher = more binding, comparable within an allelic series) | 9.73 upbm affinity estimate (log intensity, higher = more binding, comparable within an allelic series) | 9.75 upbm affinity estimate (log intensity, higher = more binding, comparable within an allelic series) | 9.9 upbm affinity estimate (log intensity, higher = more binding, comparable within an allelic series)
GCACTCGA | 12.5 upbm affinity estimate (log intensity, higher = more binding, comparable within an allelic series) | 13 upbm affinity estimate (log intensity, higher = more binding, comparable within an allelic series) | 12.5 upbm affinity estimate (log intensity, higher = more binding, comparable within an allelic series) | 13.1 upbm affinity estimate (log intensity, higher = more binding, comparable within an allelic series)
TCATCGAA | 11.4 upbm affinity estimate (log intensity, higher = more binding, comparable within an allelic series) | 11.5 upbm affinity estimate (log intensity, higher = more binding, comparable within an allelic series) | 11.2 upbm affinity estimate (log intensity, higher = more binding, comparable within an allelic series) | 11.5 upbm affinity estimate (log intensity, higher = more binding, comparable within an allelic series)
ACGCAGTG | 9.7 upbm affinity estimate (log intensity, higher = more binding, comparable within an allelic series) | 9.67 upbm affinity estimate (log intensity, higher = more binding, comparable within an allelic series) | 9.6 upbm affinity estimate (log intensity, higher = more binding, comparable within an allelic series) | 9.5 upbm affinity estimate (log intensity, higher = more binding, comparable within an allelic series)
CGCCACAA | 9.76 upbm affinity estimate (log intensity, higher = more binding, comparable within an allelic series) | 9.79 upbm affinity estimate (log intensity, higher = more binding, comparable within an allelic series) | 9.73 upbm affinity estimate (log intensity, higher = more binding, comparable within an allelic series) | 9.79 upbm affinity estimate (log intensity, higher = more binding, comparable within an allelic series)
ACGAGTAT | 11.5 upbm affinity estimate (log intensity, higher = more binding, comparable within an allelic series) | 11.7 upbm affinity estimate (log intensity, higher = more binding, comparable within an allelic series) | 11.4 upbm affinity estimate (log intensity, higher = more binding, comparable within an allelic series) | 11.6 upbm affinity estimate (log intensity, higher = more binding, comparable within an allelic series)
CACTTTGA | 11.7 upbm affinity estimate (log intensity, higher = more binding, comparable within an allelic series) | 12 upbm affinity estimate (log intensity, higher = more binding, comparable within an allelic series) | 11.6 upbm affinity estimate (log intensity, higher = more binding, comparable within an allelic series) | 12 upbm affinity estimate (log intensity, higher = more binding, comparable within an allelic series)

Sequence | binding signal (NKX2-4 [1]) | binding signal (NKX2-4 [2]) | binding signal (NKX2-4 [3]) | binding signal (NKX2-4 [4])
CCCAAACG | 9.71 upbm affinity estimate (log intensity, higher = more binding, comparable within an allelic series) | 9.8 upbm affinity estimate (log intensity, higher = more binding, comparable within an allelic series) | 9.76 upbm affinity estimate (log intensity, higher = more binding, comparable within an allelic series) | 9.88 upbm affinity estimate (log intensity, higher = more binding, comparable within an allelic series)
ATCGGTCC | 9.97 upbm affinity estimate (log intensity, higher = more binding, comparable within an allelic series) | 9.94 upbm affinity estimate (log intensity, higher = more binding, comparable within an allelic series) | 9.85 upbm affinity estimate (log intensity, higher = more binding, comparable within an allelic series) | 9.95 upbm affinity estimate (log intensity, higher = more binding, comparable within an allelic series)
CACTCGAG | 12.4 upbm affinity estimate (log intensity, higher = more binding, comparable within an allelic series) | 12.8 upbm affinity estimate (log intensity, higher = more binding, comparable within an allelic series) | 12.4 upbm affinity estimate (log intensity, higher = more binding, comparable within an allelic series) | 13 upbm affinity estimate (log intensity, higher = more binding, comparable within an allelic series)
AAAGCACT | 11.7 upbm affinity estimate (log intensity, higher = more binding, comparable within an allelic series) | 11.9 upbm affinity estimate (log intensity, higher = more binding, comparable within an allelic series) | 11.6 upbm affinity estimate (log intensity, higher = more binding, comparable within an allelic series) | 11.9 upbm affinity estimate (log intensity, higher = more binding, comparable within an allelic series)
GCTGTGCA | 9.63 upbm affinity estimate (log intensity, higher = more binding, comparable within an allelic series) | 9.66 upbm affinity estimate (log intensity, higher = more binding, comparable within an allelic series) | 9.61 upbm affinity estimate (log intensity, higher = more binding, comparable within an allelic series) | 9.6 upbm affinity estimate (log intensity, higher = more binding, comparable within an allelic series)
AACTCTTG | 11.7 upbm affinity estimate (log intensity, higher = more binding, comparable within an allelic series) | 11.8 upbm affinity estimate (log intensity, higher = more binding, comparable within an allelic series) | 11.6 upbm affinity estimate (log intensity, higher = more binding, comparable within an allelic series) | 12 upbm affinity estimate (log intensity, higher = more binding, comparable within an allelic series)
CAGTGACC | 9.77 upbm affinity estimate (log intensity, higher = more binding, comparable within an allelic series) | 9.84 upbm affinity estimate (log intensity, higher = more binding, comparable within an allelic series) | 9.8 upbm affinity estimate (log intensity, higher = more binding, comparable within an allelic series) | 9.7 upbm affinity estimate (log intensity, higher = more binding, comparable within an allelic series)
GTACTCAA | 12.6 upbm affinity estimate (log intensity, higher = more binding, comparable within an allelic series) | 13 upbm affinity estimate (log intensity, higher = more binding, comparable within an allelic series) | 12.5 upbm affinity estimate (log intensity, higher = more binding, comparable within an allelic series) | 13.1 upbm affinity estimate (log intensity, higher = more binding, comparable within an allelic series)
CGGGTACG | 9.52 upbm affinity estimate (log intensity, higher = more binding, comparable within an allelic series) | 9.68 upbm affinity estimate (log intensity, higher = more binding, comparable within an allelic series) | 9.69 upbm affinity estimate (log intensity, higher = more binding, comparable within an allelic series) | 9.6 upbm affinity estimate (log intensity, higher = more binding, comparable within an allelic series)
CCGAGACG | 9.51 upbm affinity estimate (log intensity, higher = more binding, comparable within an allelic series) | 9.47 upbm affinity estimate (log intensity, higher = more binding, comparable within an allelic series) | 9.47 upbm affinity estimate (log intensity, higher = more binding, comparable within an allelic series) | 9.44 upbm affinity estimate (log intensity, higher = more binding, comparable within an allelic series)
TCCGGACA | 9.56 upbm affinity estimate (log intensity, higher = more binding, comparable within an allelic series) | 9.6 upbm affinity estimate (log intensity, higher = more binding, comparable within an allelic series) | 9.6 upbm affinity estimate (log intensity, higher = more binding, comparable within an allelic series) | 9.66 upbm affinity estimate (log intensity, higher = more binding, comparable within an allelic series)
CGTTGTCC | 9.74 upbm affinity estimate (log intensity, higher = more binding, comparable within an allelic series) | 9.8 upbm affinity estimate (log intensity, higher = more binding, comparable within an allelic series) | 9.79 upbm affinity estimate (log intensity, higher = more binding, comparable within an allelic series) | 9.81 upbm affinity estimate (log intensity, higher = more binding, comparable within an allelic series)
CGCGGCCC | 9.94 upbm affinity estimate (log intensity, higher = more binding, comparable within an allelic series) | 9.93 upbm affinity estimate (log intensity, higher = more binding, comparable within an allelic series) | 10 upbm affinity estimate (log intensity, higher = more binding, comparable within an allelic series) | 9.94 upbm affinity estimate (log intensity, higher = more binding, comparable within an allelic series)
CCTCTTCA | 12.5 upbm affinity estimate (log intensity, higher = more binding, comparable within an allelic series) | 12.8 upbm affinity estimate (log intensity, higher = more binding, comparable within an allelic series) | 12.4 upbm affinity estimate (log intensity, higher = more binding, comparable within an allelic series) | 13 upbm affinity estimate (log intensity, higher = more binding, comparable within an allelic series)
TCCACTCA | 12.4 upbm affinity estimate (log intensity, higher = more binding, comparable within an allelic series) | 12.8 upbm affinity estimate (log intensity, higher = more binding, comparable within an allelic series) | 12.3 upbm affinity estimate (log intensity, higher = more binding, comparable within an allelic series) | 12.8 upbm affinity estimate (log intensity, higher = more binding, comparable within an allelic series)
CCTGGAGC | 9.98 upbm affinity estimate (log intensity, higher = more binding, comparable within an allelic series) | 9.95 upbm affinity estimate (log intensity, higher = more binding, comparable within an allelic series) | 9.96 upbm affinity estimate (log intensity, higher = more binding, comparable within an allelic series) | 9.94 upbm affinity estimate (log intensity, higher = more binding, comparable within an allelic series)
